# BRCT PPI green: qHTS Assay for Inhibitors of BRCT-Phosphoprotein Interaction (Green Fluorophore); Breast cancer type 1 susceptibility protein (Homo sapiens), P38398; BRCA1 BRCT-phosphopeptide binding, green fluorescence polarization; Potency, µM (doses to about 76.9 µM), for inactives: at the top dose activity change, negative = inhibition, usual class: inhibitors; hit rate 0.05% among 75,000; AID 875, 2007;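 also: potency is read from the fitted curve at half-maximal effect; plate controls were peptide without protein for full effect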
#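 Fluorescence polarization: His-tagged BRCT (~35 kDa BRCA1 C-terminus, 250 nM) bound to 100 nM fluorescein-labeled phosphorylated 10-aa BACH1 peptide, pH 7.3 phosphate buffer with DTT and Tween 20. Compounds incubated 12 min at room temperature; inhibition read as lowered polarization.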
# ALOX15 inhib: qHTS Assay for Inhibitors of 15-hLO (15-human lipoxygenase); Polyunsaturated fatty acid lipoxygenase ALOX15 (Homo sapiens), P16050; purified 15hLO-1, xylenol orange hydroperoxide absorbance; Potency, µM (series often up to 57.1 µM), inactives show at the highest dose activity change, negative = inhibition, actives largely listed as inhibitors; hit rate 1.4% among 74,000; AID 887, 2007; also: potency is read from the fitted curve at half-maximal effect; % is scaled to controls: 0 for no effect and ±100 for the full control effect; nearly all actives have a fitted effect of over 55% in size
#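 Purified human 15hLO-1 (40 nM final) in 25 mM Hepes pH 7.5, 0.01% Triton X-100 was preincubated with compound 15 min at room temperature, then reacted 6 min with 50 uM arachidonic acid; hydroperoxide detected by Fe-XO, 573/405 nm absorbance ratio.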
# Tau filament bind: qHTS Assay for Tau Filament Binding. Microtubule-associated protein tau (Homo sapiens), P10636. recombinant tau filaments, thioflavin S fluorescence, 15 h; filaments grown with octadecylsulfate alongside compound. Potency, µM (highest dose often 57.1 µM), for inactives: at the highest dose activity change, negative = inhibition. hit rate 2% among 71,000. AID 596, 2007;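 also: potency is read from the fitted curve at half-maximal effect; % is scaled to controls: 0 for no effect and ±100 for the full control effect; actives lower thioflavin S fluorescence by blocking filaments or displacing dye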
# Target sequence (P10636 whole entry, looked up): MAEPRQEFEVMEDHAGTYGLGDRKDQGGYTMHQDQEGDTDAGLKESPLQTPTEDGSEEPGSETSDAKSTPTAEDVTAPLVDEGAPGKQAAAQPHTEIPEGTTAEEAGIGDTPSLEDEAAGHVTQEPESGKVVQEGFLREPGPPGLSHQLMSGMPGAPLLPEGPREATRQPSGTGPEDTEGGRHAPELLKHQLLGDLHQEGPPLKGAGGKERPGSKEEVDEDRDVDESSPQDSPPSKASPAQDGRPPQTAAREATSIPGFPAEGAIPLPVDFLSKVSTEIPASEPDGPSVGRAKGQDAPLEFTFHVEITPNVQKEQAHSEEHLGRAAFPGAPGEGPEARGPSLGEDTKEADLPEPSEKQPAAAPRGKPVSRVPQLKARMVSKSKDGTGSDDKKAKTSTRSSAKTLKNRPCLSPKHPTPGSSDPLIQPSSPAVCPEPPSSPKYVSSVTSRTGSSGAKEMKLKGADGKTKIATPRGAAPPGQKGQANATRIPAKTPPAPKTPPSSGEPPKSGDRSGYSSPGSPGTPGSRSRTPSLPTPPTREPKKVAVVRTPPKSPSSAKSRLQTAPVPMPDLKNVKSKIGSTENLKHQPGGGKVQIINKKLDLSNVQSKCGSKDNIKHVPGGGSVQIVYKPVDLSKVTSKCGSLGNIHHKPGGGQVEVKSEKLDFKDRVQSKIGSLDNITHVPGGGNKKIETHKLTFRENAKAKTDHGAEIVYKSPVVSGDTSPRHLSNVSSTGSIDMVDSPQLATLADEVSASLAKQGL
#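 ThS-based fibril read: tau 1 uM final, inducer ODS 30 uM final, 37 C for 15 h, ex 450/em 510 nm.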
# DNA Pol III inh: qHTS Assay for Inhibitors of DNA Polymerase III Holoenzyme System. reconstituted DNA polymerase III holoenzyme replication, biochemical. Potency, µM (doses to about 57.1 µM), for inactives: top-dose activity change, negative = inhibition. hit rate 0.25% among 71,000; also: potency is read from the fitted curve at half-maximal effect; % is scaled to controls: 0 for no effect and ±100 for the full control effect
#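 Reconstituted *E. coli* holoenzyme (0.35 nM Pol III, 1 nM beta, 154 nM SSB, 2 nM primase) was preincubated with compound for 15 min at RT. Synthesis on 1.4 nM ssM13Gori ran 35 min, then was stopped with PicoGreen/EDTA and read as dsDNA fluorescence.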
# TsaE inh: qHTS Assay for Inhibitors of YjeE | tRNA threonylcarbamoyladenosine biosynthesis protein TsaE (Escherichia coli (strain … | purified YjeE enzyme, qHTS inhibition assay | Potency, µM | hit rate 0.05% among 71,000 | AID 605, 2007
#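 Fluorescence polarization of a BODIPY Texas Red–ADP probe (2 uM) bound to purified YjeE (10 uM) was read after 15 min room-temperature incubation with compounds. Loss of polarization marks inhibitors; ADP serves as titrated control.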
# BRCT PPI red: qHTS Assay for Inhibitors of BRCT-Phosphoprotein Interaction (Red Fluorophore) | BRCT-phosphopeptide binding, red fluorescence polarization | Potency, µM (top dose mostly 76.9 µM), without a hit: top-dose activity change, negative = inhibition, usual class: inhibitors | hit rate 0.03% among 75,000 | AID 892, 2007; also: % is scaled to controls: 0 for no effect and ±100 for the full control effect
#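 Rhodamine-labelled pBACH1 10-mer (100 nM) bound to BRCT domain (100 nM) at pH 7.3; compounds incubated 12 min room temperature, polarization read. Free peptide defines full inhibition; unlabelled decapeptide titrated as control.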
# The depositor's hits bear a star; i = inactive; ? = inconclusive; · = no result shown; ! = not confirmed by another sample; [ ] = remark or other dose. Most compounds without a hit are left out; they make up all but 3.1% or so of the library. Calls follow the shape of the dose curve; as a rule, active = well fitted curve in the direction sought with a large enough effect; inconclusive = small, poorly fitted or top-dose-only effect, or another doubt; inactive = no such curve, though single readings can be large; an effect the other way counts as inactive or inconclusive.
SMILES,BRCT PPI green,ALOX15 inhib,Tau filament bind,DNA Pol III inh,TsaE inh,BRCT PPI red
O=C1c2ccccc2-c2cc([N+](=O)[O-])c([N+](=O)[O-])cc21,-0.7%[15.4 µM],12.1%[11.4 µM],3.98µM*,-1.2%[11.4 µM],i,-0.8%[15.4 µM]
COC(=O)c1ccc(C(NC(=O)OCc2ccccc2)/C(C)=C/[C@@H](C)C(=O)N(C)Cc2cccnc2)cc1 (stereo partly drawn),1.8%,-11.7%,1.0%,-0.9%,i,-1.4%
CC(=O)O[C@H]1C[C@@]2(C)[C@H](C[C@@H](O)[C@H]3[C@@]4(C)CC[C@@H](O)[C@@H](C)[C@H]4CC[C@@]32C)C1=C(CCC=C(C)C)C(=O)O,0.3%[34.4 µM],14.3%[25.6 µM],10.1%[25.6 µM],-6.5%[25.6 µM],i,1.7%[34.4 µM]
CCOc1ccc2nc(NS(C)(=O)=O)sc2c1,0.7%,-12.0%,15.8µM*,-2.4%,i,1.6%
CCOc1ccc2[nH]c(=O)c(CN(Cc3nnnn3Cc3ccco3)C3CCCCC3)cc2c1,9.5%,3.16µM*,-2.4%,-13.6%,i,0.8%
CCN(CC)C(=O)c1cc2sc3ccccc3c2s1,-1.4%,25.1µM*,71.0%,-11.6%,i,-1.4%
Cc1ccc(C(=O)C2CCN(CC(=O)Nc3ccc(N(C)C)cc3)CC2)cc1,1.6%,-17.0%,20µM*,-3.2%,i,0.1%
COc1ccc(C(c2nnnn2Cc2ccc(F)cc2)N2CCN(c3ccc(OC)cc3)CC2)cc1 (stereo not drawn),0.1%,-11.0%,10µM*,7.7%,i,-3.0%
C[C@@H]1C[C@@]2(C)Oc3ccccc3[C@H]3OC[C@]1(COC(=O)Nc1ccccc1)[C@@H](C)[C@@H]32,·,·,?,-5.7%,i,·
CN(C)c1ccc(/C=c2\sc3n(c2=O)CCCN=3)cc1,28.0%,-7.9%,147.5%,-1.8%,i,0.0%
Nc1ncnc2c1ncn2C[C@@H](O)C(=O)O,3.7%[15.4 µM],5.1%[11.4 µM],-3.9%[11.4 µM],-8.2%[11.4 µM],i,-0.3%[15.4 µM]
N#Cc1ccc(CN2CCC3(CC2)CCN(C(=O)c2cccc(F)c2)CC3)cc1,-1.4%,4.4%,29.1%,-4.6%,i,0.8%
CCOC(=O)c1oc2ccc(Br)cc2c1NC(=O)CN1CCN(C)CC1,-1.3%,12.9%,35.0%,-3.3%,i,0.4%
Oc1c(Cl)cc(Cl)c(Cl)c1Cl,-3.0%,-11.7%,0.8%,-0.7%,i,-4.7%
COc1ccc2oc(C(=O)c3ccccc3)c(NC(=O)CN3CCN(C)CC3)c2c1,-0.4%,-3.9%,3.98µM*,-7.2%,i,1.0%
CNC1=C(Cl)C(=O)c2ccncc2C1=O,-1.1%,-14.8%,?,-14.5%,i,-0.1%
CC(=O)C1=C(C)N=c2s/c(=C/c3ccc4c(c3)OCO4)c(=O)n2C1c1ccc(N(C)C)cc1 (stereo not drawn),22.8%,-7.9%,3.98µM*,3.6%,i,12.7%
Cc1cc(C(=O)CSc2nc3ccc(Cl)cc3[nH]2)c(C)n1C,0.1%,25.1µM*,-14.9%,-8.2%,i,-0.3%
CCCS(=O)(=O)NCCc1csc(-c2cccnc2)n1,1.4%,-7.8%,-18.0%,-9.9%,i,-1.7%
COCCN(CCOC)C(=O)c1cc2sc3ccccc3c2s1,-1.7%,-2.4%,11.7%,2.9%,i,0.2%
N=c1c(C(=O)NCc2ccc(F)cc2)cc2c(=O)n3ccccc3nc2n1CCCN1CCOCC1,-2.9%,3.4%,0.794µM*,-4.3%,i,-0.4%
COc1ccc(OCCSc2nnc(-c3ccccc3)n2N)cc1,-3.0%,12.6µM*,-1.5%,-1.7%,i,0.6%
Nc1ccc(C(=O)O)cc1,2.2%[3.08 µM],2.6%,5.2%,-6.7%,i,0.2%
C[n+]1cc2c3c(ccc2c2ccc4cc5c(cc4c21)OCO5)OCO3,-1.3%[3.08 µM],10µM*,?,31.6µM*!,i,0.2%
O=C1CN(CC(=O)N2CCCCC2)c2ccccc2O1,-2.2%,?,31.6µM*,-3.6%,i,-1.1%
SMILES,BRCT PPI green,ALOX15 inhib,Tau filament bind,DNA Pol III inh,TsaE inh,BRCT PPI red
Cc1ccccc1Cn1c(CN2CCN(c3ccc(F)cc3)CC2)nc2c1c(=O)n(C)c(=O)n2C,?,20µM*,i,207.7%,i,1.4%
COC(=O)c1ccc(C#CC(NP(=O)(c2ccccc2)c2ccccc2)c2ccccc2)cc1 (stereo not drawn),-1.1%,·,179.6%,-1.4%,i,-2.2%
CC[N+](CC)(CC)CCOc1ccc(/C=C\c2ccccc2)cc1,-1.6%,15.8µM*,-63.4%,-2.8%,i,-1.7%
COc1ccc(-n2c(N)c(C(=O)NCC3CCCO3)c3nc4ccccc4nc32)c(OC)c1 (stereo not drawn),0.0%,?,25.1µM*,-5.0%,i,-2.8%
COC(=O)c1cc(NCc2cccs2)ccc1N1CCOCC1,-4.2%,20µM*,-13.3%,-5.4%,i,0.0%
COc1cc2c(cc1OC)[C@@H]1C(=O)c3ccc4c(c3O[C@@H]1CO2)C=CC(C)(C)O4,3.1%,-5.7%[25.6 µM],1.6%,-4.1%,i,1.2%
CC(=O)OCCC(C)CCC=C(C)C (stereo not drawn),-1.6%,10µM*,·,·,·,-1.7%
COc1cc(-c2[o+]c3cc(O)cc(O)c3cc2O)cc(O)c1O,1.9%[15.4 µM],-14.3%[11.4 µM],-7.9%[11.4 µM],?,i,0.8%[15.4 µM]
CC(=O)c1sc2ccccc2c1OC(=O)c1ccco1,-1.8%,-3.0%,8.3%,-7.2%,i,-0.7%
O=C(O)C1=CC(=C(c2ccc(O)c(C(=O)O)c2)c2ccc(O)c(C(=O)O)c2)C=CC1=O,15.8µM*,2.51µM*,-4.8%,0.0794µM*,i,6.0%
CN(C)C1CCN(C(=O)c2ccc(-n3c(=O)c(=O)[nH]c4ccccc43)cc2)C1 (stereo not drawn),-1.4%,-5.7%,·,·,·,-0.9%
Nc1c(N2CCCC2)cc(Cl)c2nonc12,0.5%,-18.3%,20µM*,-7.4%,i,-0.5%
CC1(C)SC2C(NC(=O)C(NC(=O)N3CCNC3=O)c3ccccc3)C(=O)N2C1C(=O)O (stereo not drawn),-2.8%[3.08 µM],-3.2%,·,·,·,0.1%
Cc1cc(C)n(-c2nc3ccccc3nc2Nc2ccc3[nH]c(=O)[nH]c3c2)n1,23.2%,-13.3%,1.26µM*,6.2%,i,-1.0%
CCOC(=O)c1c(NC(=O)CN2CCOCC2)sc2c1CCCC2,2.4%,25.1µM*,-11.6%,-3.4%,i,-1.2%
COC(=O)c1c(C)nn(-c2ccccc2)c1N,-1.1%,5.1%,-11.1%,-0.7%,i,0.1%
CCCCC(CC)Cn1c2nc3ccccc3nc2c2c(=N)oc(C)nc21 (stereo not drawn),1.7%,-9.7%,2.51µM*,-4.5%,i,0.0%
O=C(O)c1ccccc1CN1CCC[C@@H](C(=O)O)C1,-1.2%[15.4 µM],22.2%[11.4 µM],8.1%[11.4 µM],-5.6%[11.4 µM],i,0.3%[15.4 µM]
